RORg inh – qHTS for inhibitors of ROR gamma transcriptional activity. actives 5.4% (n = 310,000). AID 2551, 2010. Drosophila S2 Gal4-RORgamma UAS-luciferase reporter, 20 h. Potency, µM (top dose mostly 53.6 µM), actives largely listed as inhibitors. Nuclear receptor ROR-gamma (Mus musculus), P51450; also: nearly all actives have a fitted effect of over 60% in size
Target sequence (P51450 whole entry, looked up, the tested form may be a part): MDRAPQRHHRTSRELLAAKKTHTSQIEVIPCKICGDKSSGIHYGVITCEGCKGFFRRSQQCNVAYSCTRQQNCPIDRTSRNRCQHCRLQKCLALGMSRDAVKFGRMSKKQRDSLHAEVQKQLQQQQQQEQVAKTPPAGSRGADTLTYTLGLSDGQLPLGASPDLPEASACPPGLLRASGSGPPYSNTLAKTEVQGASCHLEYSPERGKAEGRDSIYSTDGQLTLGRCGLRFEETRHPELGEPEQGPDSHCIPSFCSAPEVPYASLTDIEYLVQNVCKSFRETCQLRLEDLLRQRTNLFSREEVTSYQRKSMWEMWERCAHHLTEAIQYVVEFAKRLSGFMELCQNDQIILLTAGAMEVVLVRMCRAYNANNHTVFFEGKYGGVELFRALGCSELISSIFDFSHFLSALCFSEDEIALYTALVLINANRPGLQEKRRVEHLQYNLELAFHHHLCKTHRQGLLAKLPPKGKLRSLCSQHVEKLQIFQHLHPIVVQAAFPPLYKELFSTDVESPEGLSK
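Stably transfected Drosophila Schneider cells are the test system, with ROR gamma fused to Gal4 and luciferase under UAS control; luminescence is read after 20 hr of 700 uM copper sulfate induction at ambient temperature.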
KB-3-1 tox – qHTS assay for MDR1-selective chemotherapeutics: Primary screen using the parental adenocarcinoma cell KB-3-1; KB-3-1 viability, CellTiter-Glo ATP luminescence, 72 h; Potency, µM (highest dose often 46.1 µM), hits mostly cytotoxic; actives 1.4% (n = 400,000); AID 1347075, 2019; also: nearly all actives have a fitted effect of over 60% in size
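Multi-concentration cytotoxicity screen in KB-3-1 cells grown in DMEM lacking phenol red with 10% FBS. After 72 h at 37 °C with compound, ATP-dependent luminescence was recorded.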
Gal4-VP16 FLuc – VP16 counterscreen qHTS for inhibitors of ROR gamma transcriptional activity | Drosophila S2 Gal4-VP16 UAS-luciferase, luminescence, 20 h | Potency, µM (highest dose often 53.6 µM), most hits filed as inhibitors | actives 3.5% (n = 310,000) | AID 2546, 2010;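 also: Gal4-VP16 expression switched on by copper sulfate through the metallothionein promoter; nearly all actives have a fitted effect of over 50% in size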
MCF10A rerep – A quantitative high throughput screen for small molecules that induce DNA re-replication in MCF 10a normal breast cells; actives 2.9% (n = 350,000); Potency, µM (series often up to 46.1 µM), usual class: activators; AID 624296, 2012; MCF 10A DNA re-replication, Hoechst nuclear intensity, 48 h; also: nearly all actives have a fitted effect of over 50% in size
SW480 rerep – A quantitative high throughput screen for small molecules that induce DNA re-replication in SW480 colon adenocarcinoma cells. AID 624297, 2012. Potency, µM (titrated, usually from 46.1 µM), most hits filed as activators. SW480 DNA re-replication, Hoechst DNA content imaging, 48 h. actives 1.8% (n = 340,000); also: nearly all actives have a fitted effect of over 55% in size
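Treated cells incubate 48 hr (37 C, 5% CO2), are stained 40 min with Hoechst, and nuclear fluorescence is enumerated; a rise in nuclei with high DNA signal marks re-replication.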
KB-V1 cytotox – qHTS assay for MDR1-selective chemotherapeutics: Primary screen using the drug-selected MDR subline cells KB-V1 | Potency, µM (titrated, usually from 46.1 µM), most hits filed as cytotoxic | AID 1347076, 2019 | KB-V1 MDR cells viability, CellTiter-Glo, 72 h | actives 3.4% (n = 400,000); also: nearly all actives have a fitted effect of over 60% in size
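Cytotoxicity via CellTiter-Glo luminescence after 72 h compound exposure at 37 degrees C. Cells: drug-selected KB-V1 line, DMEM phenol-red free plus 10% FBS. Compounds tested at multiple concentrations; normalized data fitted to concentration-effect curves.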
Of the large screens only hits and unclear results are named; the others gave an inactive call. The list is not random: actives were taken first. Their share in the collection is about 10%. Calls follow the shape of the dose curve; as a rule, active = well fitted curve in the direction sought with a large enough effect; inconclusive = small, poorly fitted or top-dose-only effect, or another doubt; inactive = no such curve, though single readings can be large; an effect the other way counts as inactive or inconclusive.

Cc1cccc(N2CC(O)(c3cccs3)[N+]3=C2CCCC3)c1C (centres undefined)	Gal4-VP16 FLuc 35µM, SW480 rerep inconclusive
O=C(Nc1cccc(-c2nc3ccccc3o2)c1)C(F)(F)F	none (no result: RORg inh, Gal4-VP16 FLuc, MCF10A rerep, SW480 rerep)
CCOC(=O)c1[nH]c(C)c(C(=O)NC(CC)Cc2ccccc2)c1C (centres undefined)	KB-V1 cytotox inconclusive (no result: RORg inh, Gal4-VP16 FLuc, MCF10A rerep, SW480 rerep)
O=C(OCc1ccccc1)N1CCN(C(c2ccnc3ccccc23)c2nnnn2-c2ccc3c(c2)OCCO3)CC1 (centres undefined)	KB-3-1 tox 23µM, KB-V1 cytotox inconclusive (no result: RORg inh, Gal4-VP16 FLuc, MCF10A rerep, SW480 rerep)
CCNC(=O)CC1C(=O)N(c2ccc(F)cc2)C(=O)N1CCOC (centres undefined)	none (no result: RORg inh, Gal4-VP16 FLuc, MCF10A rerep, SW480 rerep)
O=C(Cc1ccc(Cl)cc1)NCC(c1cccs1)S(=O)(=O)c1ccccc1 (centres undefined)	none (no result: RORg inh, Gal4-VP16 FLuc, MCF10A rerep, SW480 rerep)
Cc1cccc(NC(=S)NCc2cccs2)c1	RORg inh 6.31µM, Gal4-VP16 FLuc inconclusive
Oc1ccc2ccccc2c1CN1CCCCC1	KB-3-1 tox inconclusive (no result: RORg inh, Gal4-VP16 FLuc)
COc1ccc(-c2nn(CC(=O)NCCc3ccccc3)c(=S)n2C)cc1	RORg inh inconclusive, KB-3-1 tox inconclusive, KB-V1 cytotox 16µM
Nc1cc(N)nc(SCCOc2ccccc2)n1	RORg inh inconclusive
NC(=O)c1sc2nc3c(c(-c4ccc(Cl)cc4)c2c1N)CCCC3	KB-3-1 tox inconclusive, MCF10A rerep inconclusive, SW480 rerep inconclusive, KB-V1 cytotox 2.9µM
Cc1cc(NC(=O)COC(=O)CCS(=O)(=O)c2cc(Cl)ccc2Cl)no1	MCF10A rerep 20.6µM
CCCC[C@]12Cc3ccccc3C(O1)c1c(cc(-c3ccccc3)oc1=O)O2	Gal4-VP16 FLuc inconclusive (no result: KB-3-1 tox, MCF10A rerep, SW480 rerep, KB-V1 cytotox)
CN1CCN(c2cccc3c2S(=O)(=O)N[C@@H](Cc2ccccc2)CO3)CC1	none (no result: RORg inh, Gal4-VP16 FLuc, MCF10A rerep, SW480 rerep)
C[C@H]1C[C@]2(O[C@@H]2C)C(=O)O[C@@H]2CCN(C)C/C=C(/COC(=O)[C@]1(C)O)C2=O	none (no result: KB-3-1 tox, MCF10A rerep, SW480 rerep, KB-V1 cytotox)
Cc1ccc(C(C)C)c(OCc2ccc(C(=O)N/N=C/c3ccc(O)c(O)c3)cc2)c1	RORg inh inconclusive, KB-3-1 tox inconclusive, Gal4-VP16 FLuc 35µM, MCF10A rerep inconclusive, SW480 rerep inconclusive, KB-V1 cytotox inconclusive
O=C(/C=C/c1ccc(Cl)cc1Cl)Nc1ccc(CN2CCOCC2)cc1	KB-3-1 tox inconclusive, MCF10A rerep 8.2µM, SW480 rerep inconclusive
Cc1cccc(C)c1NC(=O)CN(CC(=O)O)CC(=O)O	none (no result: KB-3-1 tox, KB-V1 cytotox)
COc1cc(C(=O)N2CCCc3ccccc32)c([N+](=O)[O-])cc1OC	MCF10A rerep 16µM
COCCCNC(=S)NNC(=S)NCCCOC	RORg inh inconclusive, MCF10A rerep inconclusive
COc1nc(Nc2cccc(F)c2)nc(OC)n1	KB-3-1 tox inconclusive, KB-V1 cytotox 6.5µM
Brc1cc2c(cc1/C=N/Nc1nc3ccccc3s1)OCO2	RORg inh 4.5µM, Gal4-VP16 FLuc inconclusive, MCF10A rerep 13µM, SW480 rerep inconclusive, KB-V1 cytotox inconclusive
OC[C@@H]1CN(Cc2cccc(C(F)(F)F)c2)C[C@H](n2cnc3c(NC4CC4)ncnc32)O1	none (no result: RORg inh, Gal4-VP16 FLuc, MCF10A rerep, SW480 rerep)
CCN(C(=O)C1CCN(S(=O)(=O)c2ccc3c(c2)CCCN3C(=O)C2CCC2)CC1)c1cccc(C)c1	none (no result: RORg inh, Gal4-VP16 FLuc, MCF10A rerep, SW480 rerep)
COc1ccc(N2C(=O)CC(N3CCC(O)(c4cccc(C(F)(F)F)c4)CC3)C2=O)cc1 (centres undefined)	RORg inh 2.5µM, Gal4-VP16 FLuc inconclusive
COCCCNc1nc(NCc2ccc(C)cc2)c2cnn(C)c2n1	none (no result: RORg inh, Gal4-VP16 FLuc, MCF10A rerep, SW480 rerep)
COc1cc(/C=N/Nc2nc3ccccc3[nH]2)ccc1O	RORg inh inconclusive, KB-V1 cytotox 18µM
OC(c1ccc(CN2CCCCC2)cc1)c1ncc(-c2ccccc2)[nH]1 (centres undefined)	none (no result: RORg inh, Gal4-VP16 FLuc, MCF10A rerep, SW480 rerep)
Cc1cccc(C(=O)N2CCc3cc(CNC(=O)c4ccnn4C)ccc32)c1	none (no result: RORg inh, Gal4-VP16 FLuc, MCF10A rerep, SW480 rerep)
Nc1nc(CSC(=S)N2CCOCC2)nc(Nc2ccc(F)cc2)n1	Gal4-VP16 FLuc inconclusive, KB-V1 cytotox 16µM
O=C(/C=C/c1ccccc1)Nc1ccc(CN2CCOCC2)cc1	none

Bioassay records from PubChem BioAssay.
